PubChem BioAssay (NCATS)
Records with an inconclusive call do not appear. A number with no mark means an inactive call. The source made the active and inactive calls. Calls follow the shape of the dose curve; as a rule, active = well fitted cell-killing curve with a large enough effect; inconclusive = small, poorly fitted or top-dose-only effect; inactive = flat fitted curve, though single readings scatter.

Experiment: Cell Viability - LYMP2-023 (AID 975); also: nearly all actives have a fitted effect of over 55% in size
Conditions: LYMP2-023 lymphoblastoid cell viability; series mostly up to 92.2 µM; activity change, negative = cytotoxicity: at the top concentration
Text: NIH Chemical Genomics Center [NCGC]
NIH Molecular Libraries Screening Centers Network [MLSCN]
National Institutes of Environmental Health Sciences [NIEHS]
National Toxicology Program [NTP]
We have developed a 1536-well cell-based assay for quantitative high throughput screening (qHTS) against a number of cell lines to determine in vitro cytotoxicity of small molecules. This particular assay uses a human lymphoblastoid cell line (LYMP2-023) purchased from Coriell Institute for Medical Research.
NCGC Assay Protocol Summary:
The CellTiter-Glo luminescent cell viability assay (Promega) is a homogeneous method to measure the number of viable cells in culture. The end point readout of this assay is based on quantitation of intracellular ATP, an indicator of metabolic activity, using the luciferase reaction. Luciferase catalyzes the oxidation of beetle Luciferin to oxyluciferin and light in the presence of ATP. The luminescent signal is proportional to amount of ATP present.
Using the CellTiter-Glo luminescent cell viability assay, the amount of cellular ATP was measured in the lymphoblastoid cell line with complete culture medium following compound treatment for 24 hours. The assay was performed in opaque white Kalypsys 1536-well plates. In the screen, tetraoctylammonium bromide was used as positive control. Library compounds were measured for their ability to cause acute toxicity in the cell line, as reflected by a decrease in intracellular ATP levels, in a concentration-dependent manner. […] AC50 values were determined from concentration-response data modeled with the standard Hill equation.
qHTS protocol for CellTiter Glo lymphoblastoid cellular assay
[Step] [Parameter] [Value] [Description]
1. Reagent; 5 uL; 2500 lymphoblastoid cells/well
2. Time; 5 hr; 37 C incubation
4. Controls; 23 nL; Tetraoctylammonium bromide 6.4pM to 92 uM
5. Time; 24 hr; 37 C incubation
6. Reagent; 5 uL; CellTiter Glo reagent
7. Time; 30 min; Room Temperature
8. Detection; Luminescence; Viewlux plate reader
Keywords: cell viability, cytotoxicity, lymphoblastoid cell line, luminescence, NTPHTS, NTPHTS_NCGC, NIEHS, DSSTox, MLSMR, MLSCN, NIH Roadmap, qHTS, NCGC
Potency is read from the fitted curve at half-maximal effect.

SMILES	activity change, negative = cytotoxicity [%]	Potency
c1cc2c3c(c1)ccc1cccc(c13)C2	-13.8	–
Nc1cc([N+](=O)[O-])ccc1O	-4.29	–
S=C(NC1CCCCC1)NC1CCCCC1	-8.59	–
Cc1ccccc1OCC1CO1 (stereo not given)	-1.75	–
c1c[nH]cn1	-3.71	–
C=CC(=O)CC	3.14	–
C[C@@H]1CC2(OC(O)[C@]3(C)O[C@H]23)O[C@H]2C[C@@]3(C)[C@@H]4CC[C@H]5C(C)(C)C(O[C@@H]6OC[C@@H](O)[C@H](O)[C@H]6O)CC[C@@]56C[C@@]46CC[C@]3(C)[C@@H]12 (stereo not given in full)	-25.9	–
N=C1C=CC(=C(c2ccc(N)cc2)c2ccc(N)cc2)C=C1	–	10 µM (active)
Nc1ccc(N=Nc2ccccc2)c(N)c1	-15.1	–
CC/C=C/C/C=C/C/C=C/CCCCCCCC(=O)OCC	–	39.8 µM (active)
CC(C)S	2.6	–
O=[N+]([O-])c1cc(Cl)c(Cl)c(Cl)c1Cl	-26.9	–
CCCCC(CC)COCCCN (stereo not given)	3.03	–
c1ccc(CSCc2ccccc2)cc1	4.42	–
O=[N+]([O-])c1ccc(F)cc1F	-21.5	–
CCCCC(CC)COP(=O)(OCC(CC)CCCC)OCC(CC)CCCC (stereo not given)	-6.48	–
Brc1ccc(-c2ccccc2)cc1	3.2	–
C=CC1CO1 (stereo not given)	-7.13	–
Nc1ccc2c(c1)C(=O)c1ccccc1C2=O	-23.6	–
NC(=O)Nc1nc2ccccc2[nH]1	-1.15	–

SMILES	activity change, negative = cytotoxicity [%]	Potency
CCc1ccc(C(c2ccc(CC)cc2)C(Cl)Cl)cc1	-13.4	–
CC(/C=C/C=C(C)/C=C/C(=O)O)=C\C=C\C=C(C)\C=C\C=C(C)\C=C\C(=O)O	-3.63	–
C=CC(C)(O)CCCC(C)CCCC(C)CCCC(C)C (stereo not given)	-0.231	–
CC(=O)OC(C(=O)c1ccccc1)c1ccccc1 (stereo not given)	-8.54	–
CCN(CC)c1ccc2c(C)cc(=O)oc2c1	-5.85	–
c1ccc(COCc2ccccc2)cc1	-6.54	–
OCC(CO)(CBr)CBr	0.921	–
CC(=O)Nc1cccc(C)c1	3.65	–
O=C1OC(=O)c2ccccc21	2.98	–
Nc1ccccc1O	-3.67	–
O=CC(=O)c1ccccc1	-19.9	–
O=C(O)/C=C/c1ccc(/C=C/C(=O)O)cc1	-6.93	–
Nc1ccc(N)c(Cl)c1	-0.363	–
CC(C)(C)C(=O)C1C(=O)c2ccccc2C1=O	-19.8	–
Oc1cc(Cl)cc(Cl)c1Cl	3.96	–
C1CCCNCC1	0.557	–
O=[N+]([O-])c1cccc(I)c1	-2.81	–
O=C1c2ccccc2C(=O)C1(O)O	-13	–
CC(=O)OCc1ccc2c(c1)OCO2	-0.596	–
CC1=C(/C=C/C(C)=C/C=C/C(C)=C/C=O)C(C)(C)CCC1	–	50.1 µM (active)
